For four compounds, composite z-score and z-score results are on record in PubChem BioAssay.

Activity calls are given as the source filed them. Unless noted, how the calls were made is not given here.

Assay [1] has as its system Wnt5a (protein binding on small-molecule microarray). Briefly: Wnt5a binders on small-molecule microarray, primary screen, biophysical, 635/667 nm fluorescence (AID 1142).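 Further: fluorescence read at 667 nm with signal to noise per printed feature.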 To be noted: 635 nm fluorescence, higher = more signal.
The nature of assay [2]: cell viability in Huh7 cells, primary screen, cytotoxicity control for HCV replication inhibitor project, CellTiter-Glo luminescence, basal, 48 h (AID 1143).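 Further: Huh7 hepatoma cells carrying a hepatitis C replication reporter with no stimulus; test concentration not given here.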 The note with it: Huh7 HCV replicon, higher = more signal, called active from +8 up or from −8 down. (In general: ATP-based viability assays read luminescence as a measure of living cells.)
A short description of assay [3]: P. aeruginosa biofilm formation inhibitors, primary screen, PAO1 strain, BacTiter-Glo luminescence, LB-PBS (AID 1144). To be noted: 12 h, higher = more signal.
A short description of assay [4]: CREB reporter modulators without forskolin, primary screen, cell-based, PC12, CRE-LacZ reporter, unstimulated (AID 1145). The note with it: no forskolin, luminescence, 4.5 h, higher = more signal, called active from +8 up or from −8 down.
Assay [5] is described as follows: CREB reporter modulators under forskolin, primary screen, cell-based, PC12, CRE-LacZ reporter, forskolin-stimulated (AID 1146).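 Further: PC12 cells with 6xCRE LacZ reporter stimulated by forskolin 10 µM; beta-galactosidase reporter signal reflecting CREB driven transcription.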 The note with it: luminescence, 4.5 h, higher = more signal, called active from +8 up or from −8 down.
The target in assay [6] is Streptavidin (Streptomyces avidinii) (UniProt P22629). Briefly: streptavidin binders on small-molecule microarray, primary screen, artefact control for SMM compound annotation, biophysical, 635/667 nm fluorescence (AID 1147).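 Further: signal reflects streptavidin binding to arrayed compounds as a control protein.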 The note with it: streptavidin binding, higher = more signal.
Sequence of Streptavidin (Streptomyces avidinii) (P22629 whole entry, looked up): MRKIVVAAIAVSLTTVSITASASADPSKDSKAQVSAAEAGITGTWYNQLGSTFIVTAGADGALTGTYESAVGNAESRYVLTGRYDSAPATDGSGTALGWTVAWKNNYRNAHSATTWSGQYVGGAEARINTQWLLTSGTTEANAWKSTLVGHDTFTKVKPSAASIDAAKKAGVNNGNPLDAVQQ
Assay [7] in a line: small-molecule binders of probe aInhba, primary screen, biochemical, small-molecule microarray, 635/667 nm fluorescence (AID 1148).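 Further: score merges 667nm spot fluorescence with signal-to-noise for antibody binding to printed compounds.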 To be noted: higher = more signal.
For assay [8], the target named is Torsin-1A (Homo sapiens) (UniProt O14656). Briefly: torsin A binders from cell lysate, primary screen, small-molecule microarray, wild-type, 635/667 nm (AID 1149). To be noted: COS7 hTOR1A-WT lysate, 635 nm fluorescence, higher = more signal.
Sequence of Torsin-1A (Homo sapiens) (O14656 whole entry, looked up): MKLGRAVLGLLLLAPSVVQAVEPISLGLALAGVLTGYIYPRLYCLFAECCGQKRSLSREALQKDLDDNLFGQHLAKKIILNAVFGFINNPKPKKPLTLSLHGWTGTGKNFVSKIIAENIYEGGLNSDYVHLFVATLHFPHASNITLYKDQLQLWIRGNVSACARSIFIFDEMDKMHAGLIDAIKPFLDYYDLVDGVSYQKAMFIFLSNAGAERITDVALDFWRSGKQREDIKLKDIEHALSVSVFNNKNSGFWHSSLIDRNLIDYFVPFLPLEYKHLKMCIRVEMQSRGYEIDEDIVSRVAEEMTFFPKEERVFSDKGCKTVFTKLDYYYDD
Assay [9] has the same target. Briefly: small-molecule binders of mutant TOR1A in lysate, primary screen, cell lysate, small-molecule microarray, COS7 lysate, 635/667 nm fluorescence (AID 1150).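 Further: score pools 667 nm emission and signal to noise measuring lysate protein binding.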 The note with it: COS7 hTOR1A mutant lysate, 635 nm fluorescence, higher = more signal.
In assay [10] the test system is Sonic hedgehog protein (Shh). Kind of assay: small-molecule binders of Shh protein, primary screen, biochemical, small-molecule microarray, 635/667 nm fluorescence (AID 1151).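 Further: Shh protein binding to compounds spotted on small-molecule microarray slides; score combines spot fluorescence intensity with signal-to-noise across triplicate slides.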 The note with it: small-molecule microarray binding, 635 nm fluorescence; higher = more signal.
A short description of assay [11]: E. coli DRC41 culture turbidity changes, primary screen, E. coli filamentation inducer project, strain DRC41, OD650, 48 h (AID 1152).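 Further: E. coli MC1000 strain DRC41 lacking acrAB efflux pump and sulA.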 To be noted: E. coli DRC41 (acrAB sulA), higher = more signal, called active from +8 up or from −8 down.
The nature of assay [12]: small-molecule binders of probe aLefty1, primary screen, biochemical, small-molecule microarray, 635/667 nm fluorescence (AID 1153).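 Further: score merges spot fluorescence with signal-to-noise ratio from the scanned slide images.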 To be noted: higher = more signal.
Assay [13] is described as follows: PSAC antagonists in infected red cells, primary screen, cell-based, P. falciparum Indochina, OD700, 1 h (AID 1154). The note with it: P. falciparum Indochina infected RBC osmotic lysis, higher = more signal, called active from +8 up or from −8 down.
Assay [14] can be described thus: PSAC antagonists in infected red cells, primary screen, cell-based, P. falciparum Indochina, OD700, 2 h (AID 1155).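 Further: lysis reports solute entry through the parasite surface anion channel PSAC; channel blockers reduce lysis of infected cells.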 The note with it: P. falciparum Indochina infected erythrocytes, osmotic lysis OD700; higher = more signal, called active from +8 up or from −8 down.
Assay [15] in a line: osmotic lysis modulators in infected erythrocytes, primary screen, PSAC antagonist project, cell-based, P. falciparum Indochina, OD700, 3 h (AID 1156). To be noted: higher = more signal, called active from +8 up or from −8 down.
Assay [16] can be described thus: PSAC antagonists in infected red cells, primary screen, cell-based, P. falciparum Indochina, OD700, 18 h (AID 1157). The note with it: P. falciparum Indochina infected erythrocytes, osmotic lysis OD700, 18 h; higher = more signal, called active from +8 up or from −8 down.
The nature of assay [17]: modulators of S6 phosphorylation in cells, primary screen, cell-based, A549, cytoblot, luminescence, serum-stimulated (AID 1158).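 Further: serum-stimulated A549 lung adenocarcinoma cells; signal is phosphorylated S6 detected by cytoblot immunostaining with HRP secondary.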 The note with it: A549 phospho-S6 cytoblot, 5 h, higher = more signal.
Assay [18] deals with NADPH oxidase 2 (Homo sapiens) (UniProt P04839). Kind of assay: NOX2-dependent H2O2 signal modulators, primary screen, NOX inhibitor project, cell-based, HEK293-NOX2, PMA-stimulated, Amplex Red fluorescence (AID 1159). Further: test concentration not given here. To be noted: 45 min, higher = more signal, called active from +8 up or from −8 down.
Sequence of NADPH oxidase 2 (Homo sapiens) (P04839 whole entry, looked up): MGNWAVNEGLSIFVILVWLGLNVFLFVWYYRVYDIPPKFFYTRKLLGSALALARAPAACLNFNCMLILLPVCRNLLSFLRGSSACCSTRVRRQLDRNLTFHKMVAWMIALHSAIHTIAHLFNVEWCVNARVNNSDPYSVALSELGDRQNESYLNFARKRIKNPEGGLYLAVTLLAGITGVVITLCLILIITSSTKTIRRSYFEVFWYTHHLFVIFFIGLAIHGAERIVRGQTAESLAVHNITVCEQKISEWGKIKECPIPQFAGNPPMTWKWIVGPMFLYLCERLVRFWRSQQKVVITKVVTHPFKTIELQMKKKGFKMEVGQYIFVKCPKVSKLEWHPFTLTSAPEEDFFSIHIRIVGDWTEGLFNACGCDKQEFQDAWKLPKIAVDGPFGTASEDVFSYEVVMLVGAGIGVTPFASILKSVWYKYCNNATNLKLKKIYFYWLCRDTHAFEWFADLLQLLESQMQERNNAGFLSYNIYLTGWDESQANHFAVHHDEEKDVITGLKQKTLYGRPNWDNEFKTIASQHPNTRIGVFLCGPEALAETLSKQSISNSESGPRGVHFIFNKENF
Assay [19] has as its target NADPH oxidase 4 (Homo sapiens) (UniProt Q9NPH5). Briefly: NOX4-dependent H2O2 signal modulators, primary screen, NOX inhibitor project, cell-based, HEK293-NOX4, tetracycline-induced, Amplex Red fluorescence (AID 1160). To be noted: 45 min, higher = more signal, called active from +8 up or from −8 down.
Assay [20] concerns the target NADPH oxidase 5 (Homo sapiens) (UniProt Q96PH1). Kind of assay: NOX5-dependent H2O2 signal modulators, primary screen, NOX inhibitor project, cell-based, HEK293-NOX5, Amplex Red fluorescence (AID 1161). The note with it: HEK293-NOX5, ionomycin, 45 min, higher = more signal.

Sequence of NADPH oxidase 5 (Homo sapiens) (Q96PH1 whole entry, looked up): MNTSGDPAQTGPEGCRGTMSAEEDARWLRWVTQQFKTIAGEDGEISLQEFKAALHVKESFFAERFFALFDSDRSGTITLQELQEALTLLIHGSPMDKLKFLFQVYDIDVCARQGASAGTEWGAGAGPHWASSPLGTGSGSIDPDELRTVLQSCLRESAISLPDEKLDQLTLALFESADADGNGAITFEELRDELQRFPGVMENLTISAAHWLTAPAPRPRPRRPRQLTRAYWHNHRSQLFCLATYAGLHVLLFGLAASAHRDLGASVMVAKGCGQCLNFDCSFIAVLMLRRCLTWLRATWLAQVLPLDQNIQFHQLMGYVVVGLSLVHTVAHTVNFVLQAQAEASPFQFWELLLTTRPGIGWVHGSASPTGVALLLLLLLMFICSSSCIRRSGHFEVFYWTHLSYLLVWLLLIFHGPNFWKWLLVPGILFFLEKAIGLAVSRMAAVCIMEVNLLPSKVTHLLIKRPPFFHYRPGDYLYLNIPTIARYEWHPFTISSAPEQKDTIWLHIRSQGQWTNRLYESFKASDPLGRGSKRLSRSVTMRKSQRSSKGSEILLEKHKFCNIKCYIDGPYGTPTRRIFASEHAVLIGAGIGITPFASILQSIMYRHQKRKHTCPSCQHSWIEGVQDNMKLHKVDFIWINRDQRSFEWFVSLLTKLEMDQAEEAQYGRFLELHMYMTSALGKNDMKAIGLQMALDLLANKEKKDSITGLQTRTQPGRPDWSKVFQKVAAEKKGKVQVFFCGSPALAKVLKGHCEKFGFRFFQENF
Sequence of NADPH oxidase 4 (Homo sapiens) (Q9NPH5 whole entry, looked up): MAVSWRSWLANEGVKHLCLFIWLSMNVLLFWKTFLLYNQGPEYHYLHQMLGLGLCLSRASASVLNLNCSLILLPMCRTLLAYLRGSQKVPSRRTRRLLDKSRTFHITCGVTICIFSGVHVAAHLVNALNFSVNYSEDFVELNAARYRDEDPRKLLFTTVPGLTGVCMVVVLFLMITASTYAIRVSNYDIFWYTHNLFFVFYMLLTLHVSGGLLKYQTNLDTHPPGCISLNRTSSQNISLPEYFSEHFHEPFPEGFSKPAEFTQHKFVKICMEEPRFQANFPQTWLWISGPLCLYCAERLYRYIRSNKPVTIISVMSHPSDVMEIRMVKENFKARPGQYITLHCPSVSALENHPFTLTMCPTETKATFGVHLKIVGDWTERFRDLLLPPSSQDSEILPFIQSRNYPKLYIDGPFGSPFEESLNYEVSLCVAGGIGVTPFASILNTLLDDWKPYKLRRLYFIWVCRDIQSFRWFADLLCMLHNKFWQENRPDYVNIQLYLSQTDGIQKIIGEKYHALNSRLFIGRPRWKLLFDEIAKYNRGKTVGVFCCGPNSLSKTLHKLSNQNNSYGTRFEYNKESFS

As for `COC(=O)C/C=C/C[C@]1(O)C(=O)N(C)c2ccccc21`, the composite z-score was 0.0325 in [1]; -0.373 in [6]; -0.104 in [7]; 0.325 in assay [8]; 0.582 in assay [9]; 0.775 in assay [10]. In assay [12], this compound showed a composite z-score of -0.147. In addition, the z-score in assay [2] is -1.2 (inactive); in assay [3], -0.716 (inactive); in assay [4], 1.04 (inactive); in [5], -1.55 (inactive); in assay [11] it was 2.8 (inactive); in assay [13], -0.526 (inactive). In addition, the z-score in [14] is -0.562 (inactive); in assay [15], -0.679 (inactive); in assay [16] it was -1.87 (inactive); in assay [17], 1.26; in [18], -0.563 (inactive); in assay [19], 0.4 (inactive). Further, the z-score in assay [20] is 0.882.

With `O=C1OCCC/C=C\[C@H]2OC34C=CCN(c5ccc6ccccc6c5)C(=O)[C@H]3N(CCO)C(=O)[C@@H]4C12` (stereo not given in full), the composite z-score in assay [1] is -0.325; in assay [6] it was -1.2; in assay [7], -0.299; in assay [8] it was -0.427; in [9] it was -0.839; in [10], -0.59. This compound yielded a composite z-score in [12] of 0.0313. In addition, the z-score in [2] was 0.43 (inactive); in [3] it was 0.515 (inactive); in assay [4] it was 0.601 (inactive); in assay [5], -0.183 (inactive); in assay [11], -0.067 (inactive); in assay [13] it was 2.17 (inactive). Besides, the z-score is 0.476 (inactive) in assay [14]; 0.217 (inactive) in [15]; 0.532 (inactive) in assay [16]; 0.235 in assay [17]; 0.356 (inactive) in assay [18]; -0.419 (inactive) in assay [19]. For the same compound, the z-score in assay [20] came to 1.81.

Regarding `CCCCC(CC)C(O)C1C=CC2C(=O)N(C)C(=O)C2N1Nc1ccccc1` (stereo not given), the composite z-score is 0.122 in assay [1]; 0.454 in assay [6]; 0.017 in assay [7]; -0.111 in [8]; 0.254 in assay [9]; -0.76 in assay [10]. Further, the composite z-score in assay [12] is 0.443. The z-score in [2] was 0.136 (inactive); in [3] it was -0.152 (inactive); in assay [4], -0.14 (inactive); in assay [5], 0.184 (inactive); in [11], -1.34 (inactive); in assay [13], 0.755 (inactive). The z-score was 0.916 (inactive) in assay [14]; -0.0492 (inactive) in assay [15]; 0.827 (inactive) in assay [16]; -0.778 in assay [17]; -1.45 (inactive) in assay [18]; -3.67 (inactive) in assay [19]. Also, in assay [20], the z-score was -3.2.

`CCCN1C(=O)[C@@]2(Cc3ccccc31)N=C(c1ccc(OCCCO)cc1)O[C@H]2c1ccccc1`: the composite z-score was 1.16 in assay [1]; 0.469 in assay [6]; -0.016 in assay [7]; 1.71 in assay [8]; 1.34 in assay [9]; 1.01 in assay [10]. In addition, the composite z-score in assay [12] was 0.396. Besides, the z-score is -3.36 (inactive) in [2]; 0.849 (inactive) in assay [3]; 2.07 (inactive) in assay [4]; -0.0414 (inactive) in assay [5]; -0.621 (inactive) in assay [11]; 18.6 (active) in assay [13]. Also, the z-score is 3.99 (inactive) in assay [14]; 2.49 (inactive) in [15]; 0.986 (inactive) in assay [16]; -0.408 in assay [17]; -0.135 (inactive) in assay [18]; -0.123 (inactive) in assay [19]. The same compound displayed a z-score in assay [20] of -1.61.
